“And” between values parts separate entries of the source, which are not always exact repeats. Equal entries are not always repeated. About 83,000 compounds went through this panel and 20% of them were active in at least one assay; those are over-represented in the sample as a whole.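 Each cell line was grown in a 96-well plate and treated with one concentration of compound for 48 hours. Values below 10 were considered active.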 Unmarked numbers belong to inactive results. The source made the active and inactive calls.
Columns and labels:
Experiment in all cases: NCI-60 one-dose screen, 48 h (100 = growth as untreated, 0 = no growth, -100 = all killed)
Conditions in all cases: 10 µM unless noted
[1] = tested on: HCT-15 colon
[2] = tested on: HT29 colon
[3] = tested on: SNB-75 CNS
[4] = tested on: SNB-19 CNS
[5] = tested on: U251 CNS
[6] = tested on: PC-3 prostate
[7] = tested on: SK-MEL-5 melanoma
[8] = tested on: UACC-62 melanoma
[9] = tested on: LOX IMVI melanoma
[10] = tested on: SK-MEL-28 melanoma
[11] = tested on: SK-MEL-2 melanoma
[12] = tested on: EKVX NSCLC
[13] = tested on: SN12C renal
[14] = tested on: UO-31 renal
[15] = tested on: TK-10 renal
[16] = tested on: ACHN renal
[17] = tested on: CAKI-1 renal
[18] = tested on: A498 renal
[19] = tested on: CCRF-CEM leukemia
[20] = tested on: HL-60(TB) leukemia

CCCCOCCOP(=O)(OCCOCCCC)OCCOCCCC
growth [1]: 101% | growth [2]: 104% | growth [3]: 103% | growth [4]: 98% | growth [5]: 106% | growth [6]: 103% | growth [7]: 99.1% | growth [8]: 93.7% | growth [9]: 91.7% | growth [10]: 117% | growth [11]: 114% | growth [12]: 97.7% | growth [13]: 98% | growth [14]: 100% | growth [15]: 96.1% | growth [16]: 102% | growth [17]: 98% | growth [18]: 89.1% | growth [19]: 110%

O=[N+]([O-])c1ccc2scc3c4ccccc4nc-3c2c1
growth [1]: -36.7% (active) | growth [2]: -47% (active) | growth [3]: -42% (active) | growth [4]: 46.7% | growth [5]: -92.4% (active) | growth [6]: -53.4% (active) | growth [7]: 8.28% (active) | growth [8]: -61% (active) | growth [9]: -87.1% (active) | growth [10]: -56.1% (active) | growth [11]: -63.2% (active) | growth [12]: 37.1% | growth [13]: -36% (active) | growth [14]: -85.4% (active) | growth [15]: -53.7% (active) | growth [16]: -97.5% (active) | growth [17]: -40.6% (active) | growth [18]: 44.9% | growth [20]: 1.24% (active) | growth [19]: -12.3% (active)

C=CCOC(=O)C(Br)CC (stereo unspecified)
growth [1]: 108% | growth [2]: 110% | growth [3]: 97.1% | growth [4]: 109% | growth [5]: 101% | growth [6]: 95% | growth [7]: 99.3% | growth [8]: 98.8% | growth [9]: 95.8% | growth [10]: 110% | growth [11]: 106% | growth [12]: 107% | growth [13]: 111% | growth [14]: 94.6% | growth [15]: 103% | growth [16]: 100% | growth [17]: 101% | growth [18]: 90.4% | growth [20]: 101% | growth [19]: 107%

Cc1cc(N(CCCl)CCCl)ccc1C=Nc1ccc(-c2csc(-c3ccccc3)n2)cc1
growth [1]: 103% | growth [2]: 112% | growth [3]: 84.6% | growth [4]: 79.4% | growth [5]: 85% | growth [6]: 69.6% | growth [7]: 80.8% | growth [8]: 58.8% | growth [9]: 80.2% | growth [10]: 105% | growth [11]: 97.2% | growth [12]: 111% | growth [13]: 64.4% | growth [14]: 59.9% | growth [15]: 113% | growth [16]: 80.5% | growth [17]: 32.7% | growth [18]: 97.7% | growth [19]: 46.5%

CC[C@H](C)[C@H](NC(=O)c1cnccn1)C(=O)N(C)[C@H](C[C@@H](OC(C)=O)c1nc(C(=O)N[C@@H](Cc2ccccc2)C[C@H](C)C(=O)OC)cs1)C(C)C
growth [1]: 6.99% (active) | growth [2]: -5.79% (active) | growth [3]: 15% | growth [4]: 31.9% | growth [5]: 10.3% | growth [6]: 21.7% | growth [7]: 0.869% (active) | growth [8]: 34.2% | growth [9]: 17.5% | growth [10]: 59.2% | growth [11]: 31.3% | growth [12]: 43.9% | growth [13]: 43.6% | growth [14]: 40.7% | growth [15]: 48.2% | growth [16]: 45.3% | growth [17]: 29.4% | growth [18]: -7.33% (active) | growth [20]: -43.7% (active) | growth [19]: 12%

C[C@@H]1C/C=C\C(=O)O[C@H](/C=C/C#C/C=C/C(C)(C)[C@@H](O)c2cccc(O)c2Br)[C@@H](C)/C=C/[C@H](C)C[C@H](OC(N)=O)C1
growth [1]: 2.46% (active) | growth [2]: 5.59% (active) | growth [3]: 32.7% | growth [4]: 53.6% | growth [5]: 24.5% | growth [6]: 33.5% | growth [7]: -61.5% (active) | growth [8]: -41.8% (active) | growth [9]: -2.94% (active) | growth [10]: 35.5% | growth [11]: 15.1% | growth [12]: 22% | growth [13]: 36.4% | growth [14]: 3.1% (active) | growth [15]: 43.5% | growth [16]: 35% | growth [17]: 6.13% (active) | growth [18]: 41% | growth [20]: 3.08% (active) | growth [19]: 25.7%

O=P(O)(Nc1ccccc1)Nc1ccccc1
growth [1]: 119% | growth [2]: 94.3% | growth [3]: 81.9% | growth [4]: 95.3% | growth [5]: 99.3% | growth [6]: 91.5% | growth [7]: 94.4% | growth [8]: 91.8% | growth [9]: 92.7% | growth [10]: 148% | growth [11]: 134% | growth [12]: 80.6% | growth [13]: 99.9% | growth [14]: 81.7% | growth [15]: 106% | growth [16]: 95.9% | growth [17]: 77.2% | growth [18]: 89.3% | growth [20]: 74% | growth [19]: 99.3%

N#CCc1ccc(CC#N)cc1
growth [1]: 96.5% | growth [2]: 92.4% | growth [3]: 101% | growth [4]: 93.2% | growth [5]: 93.6% | growth [6]: 91.2% | growth [7]: 101% | growth [8]: 92.3% | growth [9]: 101% | growth [10]: 101% | growth [11]: 99.4% | growth [12]: 97.7% | growth [13]: 86.7% | growth [14]: 89.8% | growth [15]: 100% | growth [16]: 103% | growth [17]: 97.1% | growth [18]: 78.8% | growth [20]: 92.9% | growth [19]: 100%

O=[N+]([O-])c1cc(Cl)c(Cl)cc1Cl
growth [1]: 104% and 108% | growth [2]: 124% and 111% | growth [3]: 93.8% and 121% | growth [4]: 101% and 131% | growth [5]: 93.4% and 102% | growth [6]: 96.1% and 102% | growth [7]: 123% and 105% | growth [8]: 91.4% and 115% | growth [9]: 96.5% and 98.4% | growth [10]: 115% and 124% | growth [11]: 143% and 119% | growth [12]: 106% and 113% | growth [13]: 94.6% and 108% | growth [14]: 104% and 95.4% | growth [15]: 120% | growth [16]: 104% and 109% | growth [17]: 100% and 107% | growth [18]: 104% | growth [20]: 114% | growth [19]: 105% and 106%

C/C(=C\c1ccn(-c2ccc(N)c(C(F)(F)F)c2)n1)[C@@H]1C[C@@H]2O[C@]2(C)CCC[C@H](C)[C@H](O)[C@@H](C)C(=O)C(C)(C)[C@@H](O)CC(=O)O1
growth [1]: 20% | growth [2]: 13% | growth [3]: -2.27% (active) | growth [4]: 38% | growth [5]: 26.3% | growth [6]: 15.7% | growth [7]: 21.5% | growth [8]: 20.7% | growth [9]: 26.2% | growth [10]: 55.8% | growth [11]: 45.1% | growth [12]: 39.7% | growth [13]: 41.3% | growth [14]: 32.7% | growth [15]: 52.6% | growth [16]: 46.3% | growth [17]: 52.1% | growth [18]: 22.6% | growth [20]: 7.41% (active) | growth [19]: 14.3%

Cc1nc2ccccc2c(=O)n1-c1ccccc1F
growth [1]: 103% | growth [2]: 103% | growth [3]: 82.1% | growth [4]: 104% | growth [5]: 88.1% | growth [6]: 86.6% | growth [7]: 100% | growth [8]: 105% | growth [9]: 103% | growth [10]: 111% | growth [11]: 105% | growth [12]: 89.3% | growth [13]: 95% | growth [14]: 88.1% | growth [15]: 98% | growth [16]: 104% | growth [17]: 96.4% | growth [18]: 84.5% | growth [20]: 89.3% | growth [19]: 99.1%

Cc1cc(N(CCCl)CCCl)ccc1/C=N\NC(=O)c1cccnc1
growth [1]: 93% and 85.1% | growth [2]: 90.9% and 101% | growth [3]: 71.5% and 86.4% | growth [4]: 94.1% and 105% | growth [5]: 82.9% and 93.2% | growth [6]: 84.3% and 77.6% | growth [7]: 88.8% and 79.1% | growth [8]: 45% and 60.5% | growth [9]: 69.4% | growth [10]: 108% and 97.8% | growth [11]: 77.4% and 114% | growth [12]: 97.9% and 95.8% | growth [13]: 67.8% and 75.5% | growth [14]: 80.3% and 83.4% | growth [15]: 89.2% and 103% | growth [16]: 72.6% and 84% | growth [17]: 36.2% and 41.5% | growth [18]: -85.4% (active) and -89.4% (active) | growth [19]: 60.2% and 62.1%

C[C@]12CCc3nc(-c4ccc(O)c(O)c4)sc3C1=CC[C@@H]1[C@@H]2CC[C@]2(C)C(=O)CC[C@@H]12
growth [1]: 26% | growth [2]: 77.7% | growth [3]: 92.3% | growth [4]: 75% | growth [5]: 40.5% | growth [6]: 34.3% | growth [7]: 78.5% | growth [8]: 91.5% | growth [9]: 89.1% | growth [10]: 84.6% | growth [11]: 104% | growth [12]: 95.7% | growth [13]: 72.7% | growth [14]: 43% | growth [15]: 53.6% | growth [16]: 51.3% | growth [17]: 39.7% | growth [18]: 113% | growth [20]: 51.4% | growth [19]: 47.5%

CO/N=C1\CC[C@]2(C)[C@H]3CC[C@]4(C)C(=O)CC[C@H]4[C@@H]3C[C@@H]3SC(N)=N[C@@]32C1
growth [1]: 93.8% | growth [2]: 93.2% | growth [3]: 97.1% | growth [4]: 104% | growth [5]: 105% | growth [6]: 85.4% | growth [7]: 101% | growth [8]: 79.7% | growth [9]: 98.1% | growth [10]: 94.5% | growth [11]: 96.5% | growth [12]: 91.8% | growth [13]: 107% | growth [14]: 77.9% | growth [15]: 116% | growth [16]: 100% | growth [17]: 74.3% | growth [18]: 98.9% | growth [19]: 98.7%

Source: PubChem BioAssay (NCI)
